# Out of some 2,300 compounds screened, about 1,100 (48%) were called active. The rule behind the calls is not given here. The set was probably picked from earlier hits. Some of the results follow. Entries with a potency or affinity are not part of this list.
# Assay: inhibitors in S. typhi counter-screen strain, dose response, counter-screen for PhoP regulon inhibitor project, fluorescence, 4 h (AID 2384)
# Details: S. typhi GFP reporter counter-screen; series mostly up to 150 µM
row,Compound,inhibition
1,Cc1ccc2[nH]cc(CCNC(=O)c3cccnc3)c2c1,inactive
2,Cc1cc(C)cc(CSc2nnc(C)c(=O)[nH]2)c1,inactive
3,COC(=O)c1c(-c2cccc(C)c2)csc1N,inactive
4,COC(=O)c1cc2ccsc2n1CC(=O)N(C)c1ccccc1,inactive
5,COc1c(Br)cc2c(C)c(C(=O)N3CCOCC3)oc2c1Br,inactive
6,Cn1c(=O)cc(SCC(=O)N2CCN(C3CCCCC3)CC2)c2ccccc21,inactive
7,COc1ccccc1C(=O)N1CC2(C)CC1CC(C)(C)C2 (stereo unspecified),inactive
8,NC(=O)COc1c(-c2ccco2)oc2ccccc2c1=O,inactive
9,O=C(NCc1ccc2c(c1)OCO2)c1ccc2c(c1)C(=O)N(Cc1cccnc1)C2=O,inactive
10,Cc1ncc(CC(=O)n2cc(C(=O)c3cc(F)ccc3O)cn2)s1,inactive
11,CCC(C)n1c(SCC(=O)NCc2ccco2)nnc1-c1cccc(S(=O)(=O)N2CCOCC2)c1 (stereo unspecified),inactive
12,COc1cc(C)c(Cl)cc1S(=O)(=O)n1cnc(C)c1,inactive
13,CC1CC(C)CN(C(=O)c2ccc(NC(=O)c3ccc(=O)[nH]c3)cc2)C1 (stereo unspecified),inactive
14,COc1cccc(NC(=O)N2CCCC(C(=O)Nc3ccccc3OC)C2)c1 (stereo unspecified),inactive
15,COc1ccccc1NC(=O)CSC1CC(=O)N(c2ccc3c(c2)OCO3)C1=O (stereo unspecified),inactive
16,CN(C)/C=N/c1ncc(C(=O)c2ccc(Cl)cc2)s1,inactive
17,CCN(CC)CCCCCCCCOC(=O)c1cc(OC)c(OC)c(OC)c1,inactive
18,CSc1ccc(NC(=O)C(C)N2CCN(C)CC2)cc1 (stereo unspecified),inactive
19,CCn1cc(C(=O)NCCc2ccccc2)c(=O)c2cc(F)c(N3CCN(C)CC3)cc21,inactive
20,O=C(CCc1nc2ccccc2s1)NC1CCOC1=O (stereo unspecified),inactive
21,CCOc1ccc2nc(NC(=O)C3=NNC(=O)CC3)sc2c1,inactive
22,CCCCn1cnc2cc(NCc3cccc(OC)c3O)ccc21,inactive

row,Compound,inhibition
1,CC(=O)Nc1ccc(S(=O)(=O)Nc2nc3ccccc3nc2Nc2cccc(S(N)(=O)=O)c2)cc1,inactive
2,COc1ccc(C(=O)NNS(=O)(=O)c2ccccc2)cc1OC,inactive
3,Cc1cc(C)c(S(=O)(=O)Nc2cccnc2)c(C)c1,inactive
4,Cc1cccc(NCN2C(=O)c3ccccc3C2=O)c1,inactive
5,Cc1ccc(S(=O)(=O)NC(C)(C)CSc2nnc(N)s2)cc1,inactive
6,COC(=O)NNS(=O)(=O)c1ccc(C)cc1,inactive
7,CCOc1ccccc1NC(=O)NS(=O)(=O)c1ccc(C)cc1,inactive
8,Cc1ccc(C)c(SCC(=O)Nc2ccc(S(=O)(=O)Nc3ncccn3)cc2)c1,inactive
9,O=C(COC(=O)CNC(=O)c1ccccc1)Nc1ccc(F)c([N+](=O)[O-])c1,inactive
10,CCOc1ccc(C2CC(=O)NC(SCC(=O)OC)=C2C#N)cc1 (stereo unspecified),inactive
11,COc1cc(S(=O)(=O)N2CCN(C(=O)c3ccco3)CC2)c(OC)cc1C,inactive
12,COc1ccc(-n2nnc3c(SCC(=O)N4CCCc5ccccc54)ncnc32)cc1,inactive
13,Cc1c(C(=O)N2CCN(Cc3ccccc3)CC2)sc2ncnc(N3CCOCC3)c12,inactive
14,O=C(Nc1ccccc1)c1cccnc1N1CCOCC1,inactive
15,CCC(Sc1nccn1C)C(=O)Nc1nnc(C)s1 (stereo unspecified),inactive
16,N#Cc1ccc(C2=NC(C(F)(F)F)(C(F)(F)F)c3c(n(Cc4ccco4)c(=O)[nH]c3=O)N2)cc1,inactive
17,COCCNC(=O)Cn1cnc2c1c(=O)n(C)c(=O)n2C,inactive
18,Cc1[nH]c2ccccc2c1/C=N/Nc1nc2ccccc2[nH]1,inactive
19,Cc1cc(C)c2c(N)c(C(=O)c3ccc(Cl)c(Cl)c3)sc2n1,inactive
20,O=C(O)c1cccc(NC2=Nc3cccc4cccc2c34)c1,inactive
21,COc1ccc(Cn2nnnc2C(c2cc3ccc(OC)cc3[nH]c2=O)N2CCC(C)CC2)cc1 (stereo unspecified),inactive
22,CCCCCNC(=O)c1cn(CC)c2cc(N3CCN(C)CC3)c(F)cc2c1=O,inactive

row,Compound,inhibition
1,O=C(CCC(=O)Nc1nnc(C2CCCCC2)s1)NCC1CCCO1 (stereo unspecified),inactive
2,COc1ccc(OC)c(S(=O)(=O)N2CCC(C(=O)NCc3ccccc3OC)CC2)c1,inactive
3,COC(=O)C1=C(C(=O)OC)SC(=C2C(=S)C(C)(C)N(C(=O)C3CC3)c3ccccc32)S1,inactive
4,COc1cc(/C=N/N(C)S(=O)(=O)c2ccc(C)cc2)cc([N+](=O)[O-])c1O,inactive
5,COc1cccc(/C=N/NC(=O)CNC(=O)COc2cccc(C)c2)c1O,inactive
6,Nc1ccc(C(O)(C(F)(F)F)C(F)(F)F)cc1,inactive
7,Cc1nnc(SCc2cnc(-c3ccc(C(C)C)cc3)s2)n1C,inactive
8,COC(=O)c1ccc(Cn2c(O)c(N=NC(N)=S)c3ccccc32)o1,inactive
9,CC1CCCCN1S(=O)(=O)c1ccc(S(=O)(=O)NCCc2ccncc2)cc1 (stereo unspecified),inactive
10,NC(=O)c1ccsc1NC(=O)c1ccc2c(c1)CCCC2,inactive
11,COc1ccc(/C=N/NC(=O)c2cccnc2)c(C(=O)O)c1OC,inactive
12,N#C/C(=C\c1ccc(O)c(O)c1)C(=O)c1ccc(O)c(O)c1,inactive
13,COc1cc(/C=C(/C#N)C(=O)Nc2ccccc2)c(Br)cc1OCc1ccc(C(=O)O)cc1,inactive
14,COc1ccc(OC)c(C(=O)c2ccc(C(=O)O)cc2)c1,inactive
15,COc1ccc(/C=N/NC2=NCCCCC2)c(OC)c1,15.8% [at 9.38 µM] (inactive)
16,COc1ccc2nc(C)cc(Nc3ccc(N4CCOCC4)cc3)c2c1,inactive
17,CC(Oc1ccc(/C=N/NC(=O)Cc2cccc3ccccc23)cc1)C(=O)O (stereo unspecified),inactive
18,COc1ccc(CNC(=O)C(c2cccs2)N(C(=O)c2csnn2)C2CC2)cc1 (stereo unspecified),inactive
19,COC(=O)c1ccc(NC(=O)c2ccccc2N(C)S(=O)(=O)c2ccccc2)cc1,inactive
20,Cc1ccc(N/N=C/c2ccncc2)cc1,inactive
21,Cc1ccc(-c2ccccc2NC(=O)CS(=O)CC(=O)Nc2ccc(C)c(Cl)c2)o1 (stereo unspecified),inactive
22,COc1ccc(-n2c3c(cc(C(=O)Nc4cccc(C)n4)c2=O)C(=O)CC(C)(C)C3)cc1,inactive

row,Compound,inhibition
1,CNc1nc(SC)n(C)c(=O)c1N=O,inactive
2,O=C(CCCCCn1c(=S)[nH]c2ccc(N3CCOCC3)cc2c1=O)NC1CCN(Cc2ccccc2)CC1,inactive
3,CCOC(=O)c1cc(-c2ccc(F)cc2)n(CCC(=O)NC2CCN(Cc3ccccc3)CC2)c1C,inactive
4,Cc1ccc(NC(=S)Nc2ccc(S(=O)(=O)Nc3ncccn3)cc2)cc1Cl,inactive
5,Cc1ccc(CCNC(=O)C2CCN(S(=O)(=O)N3CCCC3)CC2)cc1,inactive
6,CC1CCN(c2nc3ccc(C(=O)NCCCN4CCCCC4)cc3s2)CC1,inactive
7,Cc1c(C)n(C)c2ccc(C(=O)NCCCN3CCCC3)cc12,inactive
8,O=C(c1ccc2c3c(cccc13)CC2)C1CCCN(Cc2ncc[nH]2)C1 (stereo unspecified),inactive
9,COCC1CCCN(Cc2cn[nH]c2-c2cc3ccccc3o2)C1 (stereo unspecified),inactive
10,O=c1cc(-c2ccc(Cl)cc2)[nH][nH]1,inactive
11,COc1ccc2c(c1)c1nc(SCC(C)C)n(CCO)c(=O)c1n2C,inactive
12,O=C(CN(C(=O)CNS(=O)(=O)c1ccccc1)C1CCCC1)NCc1ccco1,inactive
13,CCn1c(CNC(=O)c2ccc(OC)cc2)nnc1SC,inactive
14,CN(C)S(=O)(=O)c1cccc(NC(=O)c2cnccn2)c1,inactive
15,COc1ccc(C(=O)CSc2nnc(-c3cnccn3)n2Cc2ccco2)cc1,inactive
16,CC(=O)Nc1ccccc1-c1nc2ccc(C(=O)N3CCN(c4cc(C)ccc4C)CC3)cc2[nH]c1=O,inactive
17,Cn1cc(C(=O)N/N=C/C(Br)=C/c2ccccc2)ccc1=O,inactive
18,COc1cccc(/C=N/NC(=O)CO/N=C(\C)c2cccs2)c1OC,inactive
19,COc1cccc(/C=N/NC(=O)CSCC(=O)Nc2ccccc2)c1O,inactive
20,COc1cccc(/C=N/NC(=O)C(=O)N2CCCC2)c1O,inactive
21,C/C(=N\NC(=O)c1c(Br)c(C)nn1C)c1ccc(NC(=O)c2ccoc2C)cc1,inactive
22,O=C(Nc1ccc2[nH]c(=S)sc2c1)Nc1ccccc1F,inactive

row,Compound,inhibition
1,CC1=C([N+](=O)[O-])C(c2cccc(Br)c2)C2=C(N1)c1ccccc1C2=O (stereo unspecified),inactive
2,Cn1nnnc1SCc1nnc(-c2ccccc2Br)o1,inactive
3,Cc1c(C)c2ccc(OC(C)C(=O)N[C@@H](Cc3c[nH]c4ccccc34)C(=O)O)c(C)c2oc1=O (stereo partly specified),inactive
4,COc1ccc(-c2nnn(-c3ccc(Cl)cc3Cl)c2N)cc1,inactive
5,CC(=O)Oc1ccc(C(=O)Nc2ccc3c(c2)C(=O)N(CCC(=O)O)C3=O)cc1,inactive
6,Cc1ccccc1-n1ncc2c([N+](=O)[O-])cc([N+](=O)[O-])cc21,inactive
7,COc1cc(NS(=O)(=O)c2ccc(NC(=S)Nc3ccccc3)cc2)nc(OC)n1,inactive
8,Cc1ccc(-n2[nH]c(C)c(C=NCc3ccncc3)c2=O)cc1,inactive
9,Cc1[nH]n(-c2ccccc2)c(=O)c1C(c1cccc([N+](=O)[O-])c1O)c1c(C)[nH]n(-c2ccccc2)c1=O,inactive
10,COc1ccc(CCNC(=O)CSc2ccc(-c3ccncc3)nn2)cc1,inactive
11,O=C(Nc1ccc2c(c1)OCCO2)C(=S)NCc1ccccc1,inactive
12,O=C(CCN1CCC(c2ccccc2)C1)c1ccc2c(c1)OCCO2 (stereo unspecified),inactive
13,Cc1ccc(N(C(=O)c2sc(C)nc2C)C(C(=O)NCc2ccco2)c2ccccc2)cc1 (stereo unspecified),inactive
14,COc1ccc(C2=NN3C(=O)c4c(ccc(OC)c4OC)C3C2)cc1 (stereo unspecified),inactive
15,O=[N+]([O-])c1cccnc1S(=O)(=O)c1ccccc1,inactive
16,O=c1ccnc(Sc2ncccc2[N+](=O)[O-])[nH]1,inactive
17,CC(=O)NS(=O)(=O)c1ccc(Nc2ccc([N+](=O)[O-])c3nonc23)cc1,inactive
18,COc1ccc(CCN(C(=O)C(F)(F)F)C(C(=O)NC2CCCC2)c2cccs2)cc1 (stereo unspecified),inactive
